According to PubChem BioAssay (Tox21):
Where “and” joins values, the source holds several entries; their conditions need not be identical. Equal entries are not always repeated. Results filed as inconclusive are left out. Entries that show only a call come without a potency. The source holds several records for some structures; these can differ, active in one and inactive in another. Calls of active or inactive are those of the source. Calls come from the whole dose curve; as a rule, active = well fitted curve in the direction sought with a large enough effect in the repeat runs; inconclusive = weak or mixed curves; inactive = no such curve, though single readings can be large; an effect the other way counts as inactive or inconclusive.

Target: Voltage-gated inwardly rectifying potassium channel KCNH2 (Homo sapiens) (UniProt Q12809)
Sequence (Q12809 whole entry, looked up): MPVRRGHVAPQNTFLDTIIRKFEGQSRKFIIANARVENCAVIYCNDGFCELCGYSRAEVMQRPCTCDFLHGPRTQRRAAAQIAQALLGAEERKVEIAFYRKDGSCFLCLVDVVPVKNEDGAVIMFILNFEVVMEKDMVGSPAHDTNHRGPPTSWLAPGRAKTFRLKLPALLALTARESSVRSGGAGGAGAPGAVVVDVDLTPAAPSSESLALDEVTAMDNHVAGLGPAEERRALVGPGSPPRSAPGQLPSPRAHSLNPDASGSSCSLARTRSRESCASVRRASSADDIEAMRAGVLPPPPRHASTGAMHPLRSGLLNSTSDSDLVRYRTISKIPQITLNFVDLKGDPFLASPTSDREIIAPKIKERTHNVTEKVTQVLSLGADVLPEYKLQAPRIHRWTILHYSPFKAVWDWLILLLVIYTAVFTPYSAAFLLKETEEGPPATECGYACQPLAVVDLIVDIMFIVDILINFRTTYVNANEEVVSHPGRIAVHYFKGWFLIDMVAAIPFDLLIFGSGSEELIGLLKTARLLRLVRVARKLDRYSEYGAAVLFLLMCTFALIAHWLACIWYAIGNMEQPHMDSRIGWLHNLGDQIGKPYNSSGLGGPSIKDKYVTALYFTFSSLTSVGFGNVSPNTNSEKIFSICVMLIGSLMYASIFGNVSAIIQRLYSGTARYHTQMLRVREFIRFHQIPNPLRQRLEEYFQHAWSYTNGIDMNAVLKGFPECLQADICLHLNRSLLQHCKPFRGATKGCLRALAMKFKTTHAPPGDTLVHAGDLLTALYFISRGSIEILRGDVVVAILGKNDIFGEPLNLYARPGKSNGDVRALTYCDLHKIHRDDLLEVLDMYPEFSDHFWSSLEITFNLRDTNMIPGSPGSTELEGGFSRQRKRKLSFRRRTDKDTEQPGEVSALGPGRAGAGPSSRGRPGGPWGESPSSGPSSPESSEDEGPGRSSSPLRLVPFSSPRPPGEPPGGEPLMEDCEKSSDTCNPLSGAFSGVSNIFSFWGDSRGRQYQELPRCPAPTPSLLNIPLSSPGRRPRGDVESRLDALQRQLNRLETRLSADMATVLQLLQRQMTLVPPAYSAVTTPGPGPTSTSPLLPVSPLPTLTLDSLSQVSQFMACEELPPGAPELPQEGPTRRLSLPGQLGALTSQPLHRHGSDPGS
Experiment: Human Ether-a-go-go-Related Gene (hERG) channel small molecule antagonists: fluorescence cell-based qHTS assay (AID 1671200);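 note: hERG-expressing U2OS cells given a thallium stimulus after FluxOR II dye loading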
Details: hERG-U2OS cells, FluxOR thallium flux fluorescence; series mostly up to 76.8 µM; activity change, negative = inhibition: at the top concentration
In short: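 hERG-U2OS cells plated overnight at 37 C, loaded with FluxOR II dye 1 h at RT in dark; after 10 min, thallium stimulus added. Fluorescence (480/540 nm) read kinetically for 2 min at 1 s intervals.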
Note: nearly all actives have a fitted effect of over 50% in size.

Row | Structure (SMILES) | Potency
1 | CCCCCCOCCOCCO | inactive
2 | COc1ccc(C(=O)c2ccccc2O)c(O)c1 | inactive
3 | CC(C)[N+](C)(CCOC(=O)C1c2ccccc2Oc2ccccc21)C(C)C | inactive
4 | CN(Cc1cnc2nc(N)nc(N)c2n1)c1ccc(C(=O)N[C@@H](CCC(=O)O)C(=O)O)cc1 | inactive
5 | CC(C)=CCO | inactive
6 | CC(=O)[C@H]1CC[C@H]2[C@@H]3CC=C4C[C@@H](O)CC[C@]4(C)[C@H]3CC[C@]12C | inactive
7 | CN1CCOCC1 | inactive
8 | NCCN | inactive

Target: Cytochrome P450 3A4 (Homo sapiens) (UniProt P08684)
Sequence (P08684 whole entry, looked up): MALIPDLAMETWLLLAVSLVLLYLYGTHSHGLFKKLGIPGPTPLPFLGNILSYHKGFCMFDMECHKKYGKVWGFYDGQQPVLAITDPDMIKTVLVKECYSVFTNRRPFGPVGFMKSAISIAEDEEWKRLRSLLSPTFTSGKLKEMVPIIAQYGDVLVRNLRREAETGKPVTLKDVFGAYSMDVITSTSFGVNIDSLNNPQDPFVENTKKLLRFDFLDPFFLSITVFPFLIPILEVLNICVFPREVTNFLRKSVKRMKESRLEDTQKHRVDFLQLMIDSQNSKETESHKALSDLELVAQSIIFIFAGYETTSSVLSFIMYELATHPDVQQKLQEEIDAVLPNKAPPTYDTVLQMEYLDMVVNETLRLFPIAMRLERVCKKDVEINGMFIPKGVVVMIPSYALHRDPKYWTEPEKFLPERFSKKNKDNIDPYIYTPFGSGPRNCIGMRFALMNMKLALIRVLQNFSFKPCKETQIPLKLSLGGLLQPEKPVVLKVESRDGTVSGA
Experiment: Cytochrome P450 Family 3 Subfamily A Member 4 (CYP3A4) small molecule antagonists: luciferase reporter qHTS assay (AID 1671201); note: potency is the fitted concentration of half-maximal effect
Details: P450-Glo CYP3A4 enzyme, luciferin luminescence, 1 h; series mostly up to 115 µM; activity change, negative = inhibition: at the top concentration
In short: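 P450-Glo CYP3A4 luminescent assay: compounds preincubated 10 min at room temperature with enzyme and proluciferin substrate, NADPH regeneration added, 1 h room-temperature reaction, stopped with luciferin detection reagent; luminescence read after 20 min. Ketoconazole positive control.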

Row | Structure (SMILES) | Potency | activity change, negative = inhibition
9 | CC1(C)C(C=C(Cl)Cl)C1C(=O)OCc1cccc(Oc2ccccc2)c1 (stereo unspecified) | inactive | –
10 | c1ccc2cc3ccccc3cc2c1 | inactive | –
11 | Cc1cccc(Nc2ccccc2C(=O)O)c1C | inactive | –
12 | CCC(Cc1c(I)cc(I)c(N)c1I)C(=O)O (stereo unspecified) | inactive | –
13 | NC[C@H](O)c1ccc(O)c(O)c1 | – | 0.157% [at 52.9 µM] (inactive)
14 | [O-]/[N+](=N\O)c1ccccc1 | inactive | –
15 | O=S1(=O)CCCO1 | inactive | –
16 | c1ccc2ncccc2c1 | inactive | –
17 | C[C@]12C=CC(=O)C=C1CC[C@H]1[C@@H]3C[C@@H](O)[C@](O)(C(=O)CO)[C@@]3(C)C[C@H](O)[C@@]12F | – | -18.2% [at 52.9 µM] (inactive)
18 | CCC/C=C/C=O | – | 5.02% (inactive)
19 | Nc1ccc(O)c(N)c1 | 63.3 µM (active) | –
20 | COC(=O)C(C)Oc1ccc(Oc2ncc(C(F)(F)F)cc2Cl)cc1 (stereo unspecified) | – | 33.2% (inactive)
21 | C[C@]12CC[C@@H]3c4ccc(O)cc4CC[C@H]3[C@@H]1CC[C@@H]2O | inactive | –
22 | OCCNCCO | inactive | –
23 | C[C@]12CC[C@@H]3c4ccc(O)cc4CC[C@H]3[C@@H]1CC[C@H]2O | – | -5.15% (inactive)
24 | CCCCCCCCCCCCCO | inactive | –
25 | COC(=O)c1ccc(C)cc1 | inactive | –
26 | CN(C)/N=N/c1nc[nH]c1C(N)=O | inactive | –
27 | CC(C)(C)c1cccc(C(C)(C)C)c1O | inactive | –
28 | [Na+] | inactive | –
29 | C=CC(C)(O)CCC=C(C)C (stereo unspecified) | – | -3.99% (inactive)
30 | O=C(O)CCCCCCCCCCCC(=O)O | inactive | –
31 | COc1ccc(-c2coc3cc(O)cc(O)c3c2=O)cc1 | 20.2 µM (active) and 35.6 µM (active) | –
32 | CC(C)[N+](C)(CCOC(=O)C1c2ccccc2Oc2ccccc21)C(C)C | inactive | –
33 | CN(Cc1cnc2nc(N)nc(N)c2n1)c1ccc(C(=O)N[C@@H](CCC(=O)O)C(=O)O)cc1 | inactive | –
34 | CC(C)=CCO | inactive | –
35 | CC(=O)[C@H]1CC[C@H]2[C@@H]3CC=C4C[C@@H](O)CC[C@]4(C)[C@H]3CC[C@]12C | inactive | –
36 | NCCN | 81.2 µM (active) and inactive | –
